From PubChem BioAssay (NCI) come the findings set out here.

Common to all, as to assay: NCI-60 one-dose screen, 48 h (100 = growth as untreated, 0 = no growth, -100 = all killed)
The test system of test [1] is NCI-H23 lung.
Test [2] deals with NCI-H226 lung.
The test system of test [3] is NCI-H322M lung.
In test [4] the test system is HOP-62 NSCLC.
For test [5], the system named is HOP-92 NSCLC.
Test [6] deals with NCI-H522 lung.
For test [7], the system named is A549/ATCC NSCLC.
Test [8] has as its system 786-0 renal.
Test [9] has as its system DU-145 prostate.
Test [10] concerns K-562 leukemia.
Test [11] relates to MALME-3M melanoma.
The test system of test [12] is MDA-MB-231 breast.
Test [13] has as its system RXF 393 renal.
The subject of test [14] is SF-268 CNS.
Test [15] deals with SF-295 CNS.
Test [16] concerns SF-539 CNS.
Test [17] has as its system UACC-257 melanoma.
Test [18] relates to M14 melanoma. The following applies: 10 µM unless noted.

Several values for one entry are separate records, joined by “and”; a condition that tells them apart may be missing. Equal entries are not always repeated. The panel holds about 83,000 compounds, 20% with a hit somewhere; the sample as a whole holds those more often.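 48-hour exposure, single concentration, 96-well plates; percent growth endpoint where 0 means no net growth. Active: below 10.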 Unmarked numbers belong to inactive results. Activity calls are given as the source filed them.

As for `S=P(N1CC1)(N1CC1)N1CC1`, the growth is 100% and 73.4% in test [1] (10 µM); 33% in test [1] (100 µM); 102% and 80.4% in [2] (10 µM); 62.4% in [2] (100 µM); 102% and 98.2% in test [3] (10 µM); 89.4% in test [3] (100 µM). Further, the growth in test [4] (10 µM) was 109% and 36.8%; in test [4] (100 µM) it was 47.9%; in test [5] (10 µM), 99.9%; in [5] (100 µM), 36.1%; in test [6] (10 µM), 104% and 82.9%; in test [6] (100 µM) it was 59.5%. Further, the growth in test [7] (10 µM) was 103% and 69.9%; in [7] (100 µM) it was 52.2%; in test [8] (10 µM), 100% and 83.6%; in test [8] (100 µM), 21.6%; in test [9] (10 µM), 121% and 71.9%; in [9] (100 µM), -0.811% (active). The growth is 109% and 53.2% in test [10] (10 µM); 43.4% in test [10] (100 µM); 98.1% and 97.8% in [11] (10 µM); 82% in [11] (100 µM); 100% and 103% in test [12] (10 µM); 101% in test [12] (100 µM). The growth was 120% and 86% in test [13] (10 µM); 14.4% in test [13] (100 µM); 124% and 83.6% in [14] (10 µM); 36.5% in test [14] (100 µM); 104% and 81.7% in test [15] (10 µM); 14.3% in test [15] (100 µM). Further, the growth was 113% and 94.6% in test [16] (10 µM); -8.76% (active) in test [16] (100 µM); 107% and 87.7% in test [17] (10 µM); 37.2% in test [17] (100 µM); 96.2% and 60.4% in test [18].

For the molecule `Cc1cc(Cl)ccc1NC(=O)/C(Cl)=C1/Sc2ccccc2NC1=O`, the growth is 88.4% in [1] (10 µM); 90.3% in test [2] (10 µM); 102% in test [3] (10 µM); 91% in [4] (10 µM); 70.5% in [5] (10 µM); 104% in test [6] (10 µM). The growth in [7] (10 µM) was 112%; in test [8] (10 µM) it was 92.9%; in [9] (10 µM), 121%; in [10] (10 µM) it was 88.7%; in [11] (10 µM), 109%; in [12] (10 µM) it was 80.4%. Further, the growth in [14] (10 µM) is 103%; in test [15] (10 µM), 118%; in test [16] (10 µM), 94%; in [17] (10 µM), 103%; in [18], 83.8%.

As to `CCC(=O)Oc1ccc(/C=N/NC(N)=S)nc1`, the growth was 26.7% in test [1] (10 µM); 79.1% in test [2] (10 µM); 46% in [3] (10 µM); 36.4% in [4] (10 µM); 68.5% in test [5] (10 µM); 39.4% in [6] (10 µM). The growth in test [7] (10 µM) was 98.8%; in test [8] (10 µM), 23.6%; in test [9] (10 µM), 28.4%; in [10] (10 µM), 47.3%; in [11] (10 µM), 59%; in test [12] (10 µM) it was 63.4%. Further, the growth in test [13] (10 µM) was 60.5%; in test [14] (10 µM) it was 25.4%; in [15] (10 µM), 97.4%; in test [17] (10 µM), 68.1%; in test [18] it was 9.1% (active).

As to `COc1ccc(N)c2c1C(=O)c1ccccc1C2=O`, the growth in [1] (10 µM) is 99.6%; in test [2] (10 µM), 93.5%; in [3] (10 µM), 91.1%; in [4] (10 µM) it was 111%; in test [5] (10 µM) it was 84.1%; in test [6] (10 µM), 88.6%. In addition, the growth in test [7] (10 µM) was 96.7%; in [8] (10 µM) it was 112%; in test [9] (10 µM) it was 112%; in test [10] (10 µM), 98.9%; in test [11] (10 µM) it was 88.2%; in test [12] (10 µM), 95.5%. The growth in test [13] (10 µM) was 95.6%; in test [14] (10 µM), 104%; in [15] (10 µM) it was 103%; in test [16] (10 µM), 101%; in test [17] (10 µM) it was 106%; in [18], 117%.

Turning to `COc1cc(N)ccc1Nc1c2ccccc2nc2ccccc12`, the growth in test [1] (10 µM) was 91.8%; in test [2] (10 µM) it was 73.3%; in [3] (10 µM) it was 83.6%; in [4] (10 µM) it was 83.6%; in [7] (10 µM), 40.8%; in test [8] (10 µM), 69.4%. In addition, the growth was 39.7% in test [9] (10 µM); 1.11% (active) in [10] (10 µM); 95.7% in [11] (10 µM); 56.4% in [12] (10 µM); 95.1% in test [13] (10 µM); 10.4% in test [14] (10 µM). In addition, the growth in test [15] (10 µM) was 91.5%; in [18], 94.1%.

As to `CC[C@@]1(OC(=O)CN(C)C)C(=O)OCc2c1cc1n(c2=O)Cc2cc3c(N)cccc3nc2-1`, the growth was -26.7% (active) in test [1] (10 µM); -13.4% (active) in test [2] (10 µM); -18.6% (active) in test [3] (10 µM); -5.79% (active) in test [4] (10 µM); -26% (active) in [6] (10 µM); 4.76% (active) in test [7] (10 µM). Moreover, the growth in test [8] (10 µM) was 0.893% (active); in [9] (10 µM), 4.87% (active); in [10] (10 µM) it was 9.06% (active); in test [11] (10 µM), -23.9% (active); in test [12] (10 µM), 27.7%; in test [13] (10 µM), -23.4% (active). Further, the growth in test [14] (10 µM) was 8.15% (active); in test [15] (10 µM) it was -7.04% (active); in [16] (10 µM) it was -30.9% (active); in test [17] (10 µM) it was -35.4% (active); in test [18], -40.1% (active).

For the molecule `COc1ccc2c(c1)[nH]c1c(/C=C/c3ccccc3)nccc12`, the growth was 60.8% in test [1] (10 µM); 73% in test [2] (10 µM); 70.5% in test [3] (10 µM); 71.8% in test [4] (10 µM); 40.3% in test [6] (10 µM); 87.3% in [7] (10 µM). For the same molecule, the growth in [8] (10 µM) is 62.9%; in [9] (10 µM), 103%; in test [10] (10 µM), 36.1%; in [11] (10 µM), 69.2%; in test [12] (10 µM), 73.7%; in test [13] (10 µM), 69.5%. The growth was 85.5% in test [14] (10 µM); 59.2% in test [15] (10 µM); 52.1% in [16] (10 µM); 71.8% in [17] (10 µM); 71.4% in test [18].

With `S=C1SCN(CCc2ccccc2)CN1CCc1ccccc1`, the growth in [1] (10 µM) was 96.5%; in [2] (10 µM), 99.4%; in [3] (10 µM), 86.5%; in test [4] (10 µM) it was 87.6%; in test [6] (10 µM), 58.6%; in test [7] (10 µM) it was 90.8%. Further, the growth in test [8] (10 µM) was 117%; in [9] (10 µM), 93%; in [10] (10 µM) it was 55.8%; in [11] (10 µM), 87.3%; in test [12] (10 µM) it was 99.3%; in test [13] (10 µM), 91.8%. The growth in [14] (10 µM) was 106%; in test [15] (10 µM), 93.4%; in test [16] (10 µM), 115%; in [17] (10 µM) it was 71.6%; in [18] it was 120%.
